# The list is not random: actives were taken first. Their share in the collection is about 3.6%.
# mHTT-CaM PPI inh: mHTT-calmodulin interaction abrogation | AlphaScreen His-mHTT/GST-CaM binding, luminescence | inhibition, % at 15 µM | 190,000 compounds, 3.6% hits | AID 1671202;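 also: 0% = both proteins with DMSO and 100% = one protein alone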
# Pf apPOL inh: Pf-apPOL DNA polymerase inhibition | Recombinant Pf-apPOL, molecular beacon fluorescence, 1.5 h | inhibition, % at 10 µM | 210,000 compounds, 0.25% hits
# * = called active by the depositor; i = inactive; . = no result given. Rule as the data show it: active = inhibition above about 50%; inactive = the rest.
SMILES,mHTT-CaM PPI inh,Pf apPOL inh
Cc1cc2oc(=O)cc(CN3CCC(Cc4ccccc4)CC3)c2cc1O,-2,-5
COc1ccc2cc(C(=O)N3CCc4c(c(C(=O)NCc5ccccc5)nn4C)C3)[nH]c2c1,37,-2
Cc1ccc(CNC(=O)CN2CCN(C(=O)Nc3ccc(Br)cc3)CC2=O)o1,-2,-5
O=C1CCC(=O)N1c1ccccc1N1CCOCC1,.,-2
COc1ccc(NC(=O)c2ncn[nH]2)c([N+](=O)[O-])c1,100*,-3
CC1CCCCN1CC(O)COCC12CC3CC(CC(C3)C1)C2 (stereo not drawn),0,-5
CC1=NN(c2ccc(C(=O)O)cc2)C(=O)/C1=C/c1ccc(N(C)C)cc1,4,-4
O=[N+]([O-])c1cc2c(cc1C1NN=C(c3ccccc3)S1)OCO2 (stereo not drawn),52*,-9
Cc1cccc(NC(=O)NCc2ccc3c(c2)cc(C)n3C)c1,50*,-30
O=C(Cc1ccc(F)cc1)N1CCCC(OCc2nc(C3CC3)no2)C1 (stereo not drawn),-3,1
N#CC1=C(N)OC2=C(C(=O)CC(c3ccccc3)C2)C1c1ccc(Cl)cc1Cl (stereo not drawn),69*,-6
Cc1ccc(C(=O)N2CCN(c3nc4ccncc4n(CC(C)C)c3=O)CC2)cn1,4,-5
O=C(Nc1ccccc1)c1cnc(-c2ccc(F)cc2)nc1-c1ccncc1,6,44
CC(C)(C)n1nc2c(c1NC(=O)c1c(F)cccc1Cl)CSC2,26,0
CN1C(=O)C(CC(=O)NCc2ccccn2)Sc2ncccc21 (stereo not drawn),-7,-6
COc1cc(-c2ccc(O)cc2)cc(=O)c2c(C)oc(C)c12,42,0
CSc1ncccc1C(=O)OCc1cc(-c2cccs2)on1,-17,3
CC1=CC(=O)C(C(C)C)=C/C1=N\OC(=O)c1cccc(Br)c1,i,-4
Cc1nc(-c2ccccc2)sc1-c1nnnn1-c1ccc(Cl)cc1,.,1
O=[N+]([O-])c1ccc(O)c(N=Cc2sc3ccccc3c2O)c1,43,-5
C=CCc1ccccc1OCC(O)CN1CCN(c2ccccc2OC)CC1 (stereo not drawn),43,-8
Cc1cccc(N2CC(C(=O)NCc3ccc(F)cc3)CC2=O)c1 (stereo not drawn),0,-4
O=c1cc(-c2ccccc2)[nH][nH]1,100*,-6
CC(=O)c1cccc(N2COc3ccc(Cl)cc3C2)c1,22,-6
COCOCCn1cc(CN2CCS(=O)(=O)N(Cc3ccc(-c4ccc(C)cc4)cc3)C(CC(C)C)C2=O)nn1 (stereo not drawn),16,-9
SMILES,mHTT-CaM PPI inh,Pf apPOL inh
Cc1cccc(N=Cc2cc(Cl)cc(Cl)c2O)c1C,.,6
Cc1noc(C)c1S(=O)(=O)N1CCCC(C)(C(=O)NCc2ccccc2)C1 (stereo not drawn),3,-2
O=C1OC(c2ccc(Cl)cc2)=C/C1=C\c1ccccc1,7,-19
COc1ccc(C=C2Oc3cc(O)cc(C)c3C2=O)cc1,7,2
CC1CCN(C(=O)c2ccc3c(c2)CC(=O)N3Cc2ccc(F)cc2)CC1,15,-6
O=C(Cc1cccs1)NCC1CCN(c2cc(-c3cccnc3)[nH]n2)CC1,5,-6
COc1cc(OC)c2c(-c3ccccc3)cc(=O)oc2c1C(CCN1CCOCC1)c1ccc(N(C)C)cc1 (stereo not drawn),94*,-6
CCCC(=O)N1CCCC(c2ccnc(Nc3cccc(F)c3)n2)C1 (stereo not drawn),62*,-1
Cc1cc(O)cc2c1C(=O)C(=Cc1ccccc1)O2,0,-12
COCCn1cc2c3c(cccc31)CN(C(=O)c1ccc(F)cc1)CC2,64*,-1
CCCC1c2cccn2CCN1C(=O)Nc1cccc(C(F)(F)F)c1 (stereo not drawn),55*,-4
CCCN(C)Cc1nc2nc(C)cc(N3CCCC3)n2n1,0,-5
Cc1cc2[nH]c(C(=O)Nc3c(F)cccc3F)c(CN3CCCC3)c2s1,56*,3
COc1cc(OC)cc(C(=O)N2CCCC3(C2)Nc2ccccc2NC3=NC(C)(C)C)c1 (stereo not drawn),21,4
O=C(Nc1ccc(Cl)c(Cl)c1)c1cc(S(=O)(=O)N2CCCCC2)ccc1F,-2,-3
O=C1Nc2ccc(Br)cc2/C1=C/c1ccccc1F,31,-1
Cc1cc(C)c(NC(=O)CN(C)S(=O)(=O)c2ccc3[nH]c4c(c3c2)CCCC4)c(C)c1,38,-4
COc1cccc(C(C)NC(=O)c2cc3ccccn3c2)c1 (stereo not drawn),68*,-3
COCC1CCN(C(=O)c2cccnc2N2CCNC(c3ccccc3)C2)CC1 (stereo not drawn),-1,4
CCOc1ccc(C(=O)N2CCC(n3c(-c4ccco4)nc4cccnc43)C2)cc1 (stereo not drawn),1,-2
COc1cccc2c1OC1(CCC(C)CC1)N1N=C(c3ccco3)CC21 (stereo not drawn),17,-16
COc1ccc(S(=O)(=O)N2CCN(c3ccc(N4CCCC4)nn3)CC2)cc1Cl,72*,-3
O=c1oc2ccc(Br)cc2cc1-c1nc2ccccc2[nH]1,-5,83*
Oc1ccccc1-c1nc2ccccc2[nH]1,65*,1
CCOc1ccccc1C(=O)N1CCc2cc(OC)c(OC)cc2C1COc1ccc(OC)cc1 (stereo not drawn),39,-2
SMILES,mHTT-CaM PPI inh,Pf apPOL inh
COc1ccc(C2C=C(c3ccc(F)cc3)Nc3ncnn32)cc1 (stereo not drawn),5,-5
COc1ccc(NC(=O)N2CCCC2c2cc(C)no2)cc1OC (stereo not drawn),-4,-6
COc1ccc(C(=O)N2CCN(C(=O)c3ccco3)CC2)cc1,1,-5
Clc1cccc(C2Nc3cccc4cccc(c34)N2)c1,82*,.
COc1ccc(S(=O)(=O)NCc2ccc(F)cc2)cc1OC,-1,68*
CCN1CCN(c2ncc3c(n2)CCN(Cc2cccc(Br)c2)C3)CC1,57*,2
O=C(CSc1nc2ccsc2c(=O)n1Cc1ccccn1)c1ccc(Cl)cc1,17,-4
Cc1cccc(C2=NN(c3ccccc3)[C@H](CO)[C@H]2C)c1,-5,-4
CCOc1ccc(CNS(=O)(=O)c2ccc3[nH]c(=O)sc3c2)cc1OC,0,0
CCC(C(=O)Nc1ccccn1)c1ccccc1 (stereo not drawn),-4,2
COc1ccc(C(NC(C)=O)c2ccc3cccnc3c2O)cc1 (stereo not drawn),100*,4
COc1cc(Sc2ccccc2[N+](=O)[O-])ccc1N,55*,1
COc1ccc(C2CC3(C)CC(=O)C2C(C#N)(C#N)C3(C#N)C#N)cc1 (stereo not drawn),79*,-9
Fc1ccc(C#Cc2ccc(C#Cc3ccc(F)cc3)cc2)cc1,6,.
O=C(O)C1C2C=CC3(CN(C4CCCCC4)C(=O)C13)O2 (stereo not drawn),-10,-1

# Screening data as filed in PubChem BioAssay.
